Test results from PubChem BioAssay (NCI).
Compounds without any hit were thinned out: in the full panel of roughly 79,000, 15% have a hit. Values without a mark were called inactive. Calls of active or inactive are those of the source. No stated cut-off is given here; in the data, active means growth inhibition above about 70%; inactive means the rest.

How the values were obtained:
[1] = NCI Yeast Anticancer Drug Screen. Data for the rad50 strain (AID 155);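 further: 0% = growth of vehicle-only cultures of the same strain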; conditions: S. cerevisiae rad50 strain growth inhibition, hits give high values
In short: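 Genetically altered yeast (DNA repair pathway); compound treatment; growth inhibition vs vehicle ctrl.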

[2] = NCI Yeast Anticancer Drug Screen. Data for the mec2-1 strain (AID 157); conditions: S. cerevisiae mec2-1 strain, hits give high values
In short: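 Readout is yeast growth inhibition, normalised to vehicle-treated controls, in the mec2-1 strain exposed to compound.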

[3] = NCI Yeast Anticancer Drug Screen. Data for the sgs1 mgt1 strain (AID 161);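 further: 0% = growth of cultures given vehicle only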; conditions: S. cerevisiae sgs1 mgt1 strain, hits give high values
In short: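 Growth of a repair-deficient yeast mutant was monitored after compound treatment and expressed as inhibition relative to vehicle-treated cultures.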

[4] = NCI Yeast Anticancer Drug Screen. Data for the cln2 rad14 strain (AID 165);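 further: 0% = growth equal to vehicle treated cultures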; conditions: S. cerevisiae cln2 rad14 strain, hits give high values
In short: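 Relative to vehicle controls, growth inhibition of compound-treated cln2 rad14 yeast was recorded.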

[5] = NCI Yeast Anticancer Drug Screen. Data for the bub3 strain (AID 167); conditions: S. cerevisiae bub3 mutant strain, hits give high values
In short: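 Yeast carrying a defined mutation is treated with each compound, and growth is compared with that of vehicle-exposed cells to give inhibition.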

[6] = NCI Yeast Anticancer Drug Screen. Data for the mlh1 rad18 strain (AID 175); conditions: S. cerevisiae mlh1 rad18 strain growth inhibition, hits give high values
In short: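 Test agents were incubated with a yeast strain of defined genotype (DNA damage repair defect). Inhibition of growth was derived by comparison with vehicle-exposed cultures.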

[7] = at 5.0 µM (retest, dose inferred, filed as 0.5)
[8] = at 50.0 µM (retest, dose inferred, filed as 5.0)

Row | SMILES | growth inhibition [1, 7] | growth inhibition [1, 8] | growth inhibition ([1]; at 50.0 µM) | growth inhibition [2, 7] | growth inhibition [2, 8] | growth inhibition ([2]; at 50.0 µM) | growth inhibition [3, 7] [%] | growth inhibition [3, 8] | growth inhibition ([3]; at 50.0 µM) | growth inhibition [4, 7] | growth inhibition [4, 8] | growth inhibition ([4]; at 50.0 µM) | growth inhibition [5, 7] [%] | growth inhibition [5, 8] | growth inhibition ([5]; at 50.0 µM) | growth inhibition [6, 7] [%] | growth inhibition [6, 8] | growth inhibition ([6]; at 50.0 µM)
1 | COc1cccc2c1C(=O)c1c(O)c3c(c(O)c1C2=O)CC(O)(C(C)=O)CC3OC1CC(NCC2(O)OCC(O)C2O)C(O)C(C)O1 (centres undefined) | 50% | 96% (active) | 88.8% (active) | 34% | 98% (active) | 88.6% (active) | 33 | 98% (active) | 86.8% (active) | 44% | 97% (active) | 87.4% (active) | 34 | 98% (active) | 87.1% (active) | 40 | 96% (active) | 91% (active)
2 | N#CC(C(=O)C(=O)Nc1ccc(Cl)cc1)c1c(Cl)cccc1Cl (centres undefined) | 12% | 1% | 56.2% | 7% | 11% | 7.5% | 24 | 8% | 28.8% | 18% | 10% | -22.4% | 27 | 6% | 8.2% | 14 | 3% | 24.9%
3 | CCOC(=O)C(Cl)C(Cl)C(=O)OCC (centres undefined) | 12% | 98% (active) | 98.8% (active) | 6% | 98% (active) | 99% (active) | 2 | 99% (active) | 99.5% (active) | 6% | 98% (active) | 98.4% (active) | 22 | 98% (active) | 99% (active) | 12 | 99% (active) | 99% (active)
4 | CN(C)c1ccc(/C=N/N=C(/C#N)[S][Sn]([S]/C(C#N)=N/N=C/c2ccc(N(C)C)cc2)([c]2ccccc2)[c]2ccccc2)cc1 | 7% | 95% (active) | 98.3% (active) | 1% | 96% (active) | 96.5% (active) | 10 | 92% (active) | 97.7% (active) | 0% | 89% (active) | 95.9% (active) | -19 | 98% (active) | 95.7% (active) | 5 | 96% (active) | 97.4% (active)
5 | O=S1(=O)CCN(c2ccccc2CC(c2c[nH]c3ccccc23)c2c[nH]c3ccccc23)CC1 | 29% | 90% (active) | 88.5% (active) | -5% | 73% (active) | 74.8% (active) | 3 | 79% (active) | 87.7% (active) | 5% | 62% | 86.2% (active) | 14 | 89% (active) | 90.6% (active) | 34 | 94% (active) | 91.9% (active)
6 | COC(=O)c1nc(=S)[nH]c(C(=O)OC)c1C(=O)c1ccc(O)c(OC)c1 | -6% | 95% (active) | 98.5% (active) | -7% | 97% (active) | 78.3% (active) | -16 | 96% (active) | 98.4% (active) | -4% | 90% (active) | 47% | 1 | 96% (active) | 84.3% (active) | 7 | 97% (active) | 96.3% (active)
7 | Cc1ccc(NC(=S)SCc2ccc(Cl)cc2)cc1Cl | 33% | 97% (active) | 90.5% (active) | 19% | 98% (active) | 92.3% (active) | 44 | 99% (active) | 92.2% (active) | 40% | 98% (active) | 89.8% (active) | 55 | 99% (active) | 91.9% (active) | 23 | 97% (active) | 91% (active)
8 | C[n+]1c(-c2ccc(/C=N/NC(=O)c3ccc(C(=O)N/N=C/c4ccc(-c5cn6ccccc6[n+]5C)cc4)nc3)cc2)cn2ccccc21 | 35% | 99% (active) | 99.2% (active) | 14% | 99% (active) | 98.8% (active) | 35 | 99% (active) | 98.8% (active) | 34% | 99% (active) | 99% (active) | 24 | 99% (active) | 98.9% (active) | 50 | 99% (active) | 99.1% (active)
9 | N#CC(C(=O)C(N)=O)c1ccc(Cl)cc1Cl (centres undefined) | 0% | -2% | 82.2% (active) | 1% | 6% | 99.6% (active) | 1 | 0% | 99.6% (active) | -4% | 8% | 91.3% (active) | -1 | 21% | 96.6% (active) | -3 | 2% | 99.2% (active)
10 | Nc1ccc(S(=O)(=O)Nc2nc3ccccc3nc2N2CCCCC2)cc1 | 29% | 46% | 51.8% | 35% | 44% | 40.8% | 32 | 94% (active) | 64.7% | 36% | 91% (active) | 32.3% | 30 | 96% (active) | 76.4% (active) | 44 | 60% | 85.9% (active)
11 | O=[N+]([O-])c1ccc(Sc2c3ccccc3nc3ccccc23)nc1 | 94% (active) | 99% (active) | 98.3% (active) | 82% (active) | 99% (active) | 97.5% (active) | 62 | 99% (active) | 97.7% (active) | 83% (active) | 98% (active) | 96.7% (active) | 49 | 99% (active) | 96.5% (active) | 66 | 99% (active) | 97.2% (active)
12 | CN(C)CC/[N+]([O-])=C(/c1ccccc1)C12CC3CC(CC(C3)C1)C2 | -6% | 6% | -16.6% | -1% | -1% | 1.8% | 14 | 31% | 16.9% | 7% | -1% | 17.1% | 1 | 3% | -1.9% | 9 | 25% | 70.6% (active)
13 | C=CC1(C)CCC2C(=CCC3C(C)(COC4OC(CO)C(O)C(O)C4O)C(O)CCC23C)C1 (centres undefined) | -4% | 99% (active) | 93.2% (active) | -1% | 99% (active) | 93.9% (active) | -3 | 43% | 93.8% (active) | -1% | 70% (active) | 91.5% (active) | 18 | 92% (active) | 93.6% (active) | -3 | 99% (active) | 92.8% (active)
